Screens from PubChem.
A selection: hits, their analogues and other compounds. The true share with any hit is near 9.6%.
Insulin prom inh – TRM-6 insulin promoter activity inhibition. inhibition, % at 2 µM. AID 1273. TRM-6 cells (human fetal islet line), insulin promoter-eGFP reporter, imaging; reporter expression induced with tamoxifen. hit rate 0.9% among 130,000;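 active = inhibition above the mean plus 3 SD, with well images judged a real hit on visual review, cut at about 60% in these data, passing the limit was not always enough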
Lmaj promast – reduces viability of Leishmania major promastigotes; resazurin fluorescence viability; inhibition, % at 10 µM; hit rate 9% among 200,000; in the data active = inhibition above about 50%;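 note: promastigotes grown with compound for 44 hours at 28 °C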
Ins promoter up – MIN6 insulin promoter up-regulation; MIN6 insulin promoter-GFP reporter, high-content imaging; active compounds read high; z-score at 5 µM; hit rate 0.3% among 190,000; AID 1625;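 active = z-score above 3 at 5 µM with at least 500 cells counted in the well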
Autophagy HCS – modulators of autophagy | MEF GFP-LC3 puncta imaging; test concentration mostly 10 µM | calls only at 10 µM (by protocol) | hit rate 0.98% among 190,000;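 active = percentage of spot-positive cells more than 3 SD above its plate mean, without a fluorescence outlier flag or 80% toxicity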;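 note: spot-positive cell cutoff set from DMSO-treated cells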
PTEN del growth – growth suppressors of cells with PTEN tumor suppressor deletion | viability, % at 10 µM | hit rate 1.2% among 140,000 | HCT116 PTEN-null viability, CellTiter-Glo, 60 h; active compounds read low;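 active = viability at or below a set limit, 4 SD under the median of all tested compounds, cut at about 3.7% in these data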;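 note: PTEN knockout HCT116 line with beta catenin targeted HCT116 as companion control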
HCT116 bCat-KO – beta-catenin-lacking colon tumor cell growth suppression; HCT116 beta-catenin knockout viability, CellTiter-Glo, 60 h; active compounds read low; viability, % at 10 µM; hit rate 1.5% among 140,000; AID 818;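 active = viability at or under a set limit, the compound median less 4 SD, cut at about 6% in these data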;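 note: 0% = Hyamine 1622 control at 20 µM and 100% = untreated cell control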
Active calls of the source: *; i = inactive; ? = inconclusive; · = not tested or not shown; + = active, no number.

SMILES	Insulin prom inh	Lmaj promast	Ins promoter up	Autophagy HCS	PTEN del growth	HCT116 bCat-KO
COc1ccccc1NC(=S)N(CCc1ccc(OC)c(OC)c1)Cc1ccccn1	-60	4	0.25	i	·	·
CCOC(=O)N1CCC(n2c(=S)[nH]c3ccccc3c2=O)CC1	·	-5	0.23	i	111	106
CCc1nnc(NC(=O)c2cc(-c3cccnc3)nc3ccccc23)s1	·	-5	0.86	i	·	·
O=[N+]([O-])c1ccc(N2CCN(S(=O)(=O)Cc3ccccc3)CC2)cc1N1CCOCC1	20	-1	0.55	i	87	80
CCc1ccc(NC(=O)CCn2cccc2)cc1	18	-5	0.37	i	96	94
O=C(O)Cc1cn(Cc2ccc(F)cc2)c2ccccc12	29	-11	-0.37	i	·	·
O=C1CC(c2ccccc2)CCc2sccc2N1 (stereo unspecified)	-3	-3	-0.21	i	83	105
Cc1c2c(n3c(nc4ccccc43)c1C#N)N(CCN(C)C)CC2	-82	11	-0.12	i	·	·
c1ccc2c3c([nH]c2c1)C(C1CCCCC1)N(Cc1ncc[nH]1)CC3 (stereo unspecified)	·	47	-1.2	i	·	·
O=C(CN1CCCCCCC1)N/N=C/c1ccccc1F	18	52*	0.19	i	98	94
c1ccc(-c2nnc(-c3ccncc3)o2)cc1	-11	-5	·	i	95	99
CC1=CC(C)C(COC(=O)CN2CCCCC2)C(C)C1 (stereo unspecified)	·	·	0.52	·	·	·
N=c1n(Cc2ccccc2)c2ccccc2n1CC(O)COc1ccc(Cl)cc1Cl (stereo unspecified)	-14	100*	?	i	·	·
Cc1ccc(CNC(=O)c2nn(C)c(C)c2[N+](=O)[O-])cc1	23	0	?	i	96	108
O=[N+]([O-])c1ccc(N2CCN(C(=S)NC3CCCCC3)CC2)cc1	-48	37	-0.03	i	47	28
COC(=O)Nc1ccc(S(=O)(=O)N2c3ccccc3CCC2C)cc1 (stereo unspecified)	·	100*	0.58	i	20	19
CCC(C)c1ccc(NC(=S)NC2CCN(Cc3ccccc3)CC2)cc1 (stereo unspecified)	·	87*	-0.31	i	1.1*	1.9*
CC(NC(=O)COC(=O)[C@@H]1CCCN1S(=O)(=O)c1ccccc1F)C12CC3CC(CC(C3)C1)C2 (stereo partly specified)	-4	96*	-1.4	i	96	86
O=C(CCN1C(=O)/C(=C\c2ccccc2Cl)SC1=S)N1CCN(c2ccccc2)CC1	·	91*	0.01	i	46	36
Cc1ccc(C)c(N2CC(=O)N(c3cc(C)ccc3C)CC2=O)c1	28	6	-0.34	i	93	101
CCN(CC)S(=O)(=O)c1ccc(C)c(C)c1	10	-2	-0.15	i	95	90
Cc1ccc(N2C(=O)C(F)(F)C2c2ccccc2)cc1 (stereo unspecified)	-7	8	1.2	i	·	·
CCOC(=O)C1(CCOc2ccccc2)CCN(Cc2ccc(COC)o2)CC1	·	66*	-1.4	i	·	·
COc1cc(/C=C(\C#N)c2ccccn2)ccc1OCC(=O)Nc1ccc(Br)cc1	-7	3	0.42	i	5	5.4*
CCOc1ccccc1C(=O)N1CCN(c2cccc(Cl)c2)CC1	-97	6	-0.88	+	15	20
SMILES	Insulin prom inh	Lmaj promast	Ins promoter up	Autophagy HCS	PTEN del growth	HCT116 bCat-KO
N#CC1=C(SCc2ccccc2)NC(=O)CC1c1ccc(O)cc1 (stereo unspecified)	-388	28	0.16	i	90	88
O=C1CC(N2CCN(Cc3ccc4c(c3)OCO4)CC2)C(=O)N1c1cccc2ccccc12 (stereo unspecified)	·	62*	·	i	·	·
COc1cccc(-n2c(SCC(=O)Nc3sc4c(c3C(N)=O)CCC4)nc3ccccc3c2=O)c1	·	52*	1.3	i	79	82
CC1(C)Cc2nc3oc4c(N5CCOCC5)ncnc4c3cc2CO1	-3	3	0.57	i	85	93
CCOc1ccccc1N(CC(=O)Nc1cc(OC)ccc1OC)S(C)(=O)=O	4	84*	0.33	i	93	94
Fc1c(F)c(F)c(N=Cc2ccc3ncccc3c2)c(F)c1F	-53	-2	0.11	i	93	95
Cc1ccc(/C=C(\C#N)C(=O)NCc2ccco2)o1	·	-3	0.19	i	·	·
CC1CCC(C(C)C)C(OCC(O)CNC(C)c2ccccc2)C1 (stereo unspecified)	·	77*	-1.1	i	·	·
Cc1ccc(S(=O)(=O)NC2(C(F)(F)F)C(=O)Nc3c2c(=O)[nH]c(=O)n3-c2ccccc2)cc1 (stereo unspecified)	-55	72*	0.07	i	98	102
COC(=O)[C@H](CCSC)NC(=O)Nc1cc(C)ccc1C	21	-7	·	i	92	99
Cc1nc(N2CCCCC2C)c2c(C)c(C(=O)Nc3ccccc3C(F)(F)F)sc2n1 (stereo unspecified)	-29	31	-0.28	i	·	·
